Drawing on PubChem BioAssay, this text covers inhibition for 10 molecules.

One may read the inhibition as the change of the read-out against control, counted positive when it falls.

A number with no mark means an inactive call. Calls of active or inactive are those of the source. Rule as the data show it, unless noted: active = inhibition above about 44%; inactive = the rest.

Test [1] can be described thus: StAR promoter reporter inhibitors, counter-screen for LRH-1 inverse agonist project, cell-based, luminescence, high throughput (AID 651611; in the data active = inhibition above about 28%). The following applies: StAR promoter luciferase reporter counterscreen, at 3.6 µM, active compounds read high. A general note: A counterscreen serves to expose hits that act by an unwanted route or on another target.
The target of test [2] is Nuclear receptor subfamily 5 group A member 2 (Homo sapiens) (UniProt O00482). The test can be described thus: NR5A2 activity suppression in reporter cells – cell-based, luminescence, confirmation (AID 651613; in the data active = inhibition above about 42%;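 also: HEK293T cells co-transfected with LRH-1 and StAR promoter luciferase reporter; 0% = vehicle wells and 100% = parental cells lacking receptor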). The conditions noted are these: cell-based LRH-1 luciferase reporter, inverse agonism; at 3.6 µM; active compounds read high. (A reporter such as luciferase makes a cellular process visible.)

Test [3] addresses Steroidogenic factor 1 (Homo sapiens) (UniProt Q13285). The test is described as follows: inverse agonism at SF1 nuclear receptor – cell-based, luminescence, high throughput, counter-screen for LRH-1 inverse agonist project (AID 651614).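 Also: cells cotransfected with StAR promoter reporter and SF1 expression vector; 0% = vehicle on cells with receptor and 100% = vehicle on cells lacking receptor.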 The conditions noted are these: cell-based SF1 luciferase reporter, at 3.6 µM, active compounds read high.
The nature of test [4]: compounds suppressing VP16-driven luciferase signal – cell-based, luminescence, high throughput, counter-screen for LRH-1 inverse agonist project (AID 651615; in the data active = inhibition above about 33%). The following applies: Gal4-VP16 luciferase reporter cells, at 3.6 µM, active compounds read high.

Chain of Steroidogenic factor 1 (Homo sapiens) (Q13285 whole entry, looked up, the tested form may be a part): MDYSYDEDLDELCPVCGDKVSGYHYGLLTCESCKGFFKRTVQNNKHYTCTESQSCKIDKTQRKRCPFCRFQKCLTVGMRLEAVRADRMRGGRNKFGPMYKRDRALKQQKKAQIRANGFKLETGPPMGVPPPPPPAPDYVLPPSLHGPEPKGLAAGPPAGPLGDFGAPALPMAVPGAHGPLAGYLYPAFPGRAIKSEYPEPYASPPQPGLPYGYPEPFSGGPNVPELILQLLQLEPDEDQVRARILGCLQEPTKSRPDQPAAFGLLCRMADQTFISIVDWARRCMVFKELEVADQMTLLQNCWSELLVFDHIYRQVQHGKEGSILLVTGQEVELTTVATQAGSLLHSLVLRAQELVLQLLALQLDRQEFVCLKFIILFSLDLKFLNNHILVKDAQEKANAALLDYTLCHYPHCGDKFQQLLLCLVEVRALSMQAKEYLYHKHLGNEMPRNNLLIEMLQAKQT
Chain of Nuclear receptor subfamily 5 group A member 2 (Homo sapiens) (O00482 whole entry, looked up): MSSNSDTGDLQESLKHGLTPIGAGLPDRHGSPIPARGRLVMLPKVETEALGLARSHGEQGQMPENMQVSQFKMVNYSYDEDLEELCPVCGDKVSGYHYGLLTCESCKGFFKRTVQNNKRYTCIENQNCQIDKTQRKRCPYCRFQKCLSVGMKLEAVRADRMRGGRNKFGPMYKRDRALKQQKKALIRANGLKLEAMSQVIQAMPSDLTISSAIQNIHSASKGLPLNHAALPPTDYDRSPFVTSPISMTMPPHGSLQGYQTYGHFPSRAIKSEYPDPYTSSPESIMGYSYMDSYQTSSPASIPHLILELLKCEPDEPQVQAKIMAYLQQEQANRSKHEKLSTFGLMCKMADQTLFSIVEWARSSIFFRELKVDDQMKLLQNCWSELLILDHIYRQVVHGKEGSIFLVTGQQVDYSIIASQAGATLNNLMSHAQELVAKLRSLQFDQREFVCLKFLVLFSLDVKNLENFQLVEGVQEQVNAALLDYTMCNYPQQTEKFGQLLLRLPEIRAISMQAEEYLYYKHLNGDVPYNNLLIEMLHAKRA

Turning to `COc1ccc(-c2cnc3c(NC=O)cc(-c4ccc(S(C)(=O)=O)cc4)cn23)cc1OC`, the inhibition in test [1] is -4.42%; in test [2], 63% (active); in test [3] it was 58.1% (active); in test [4] it was 30.2%.
The like results for `Cc1cccnc1NC(=O)c1ccc([N+](=O)[O-])o1` were, in that order, 12.3%, 52.7% (active), 57.8% (active) and 1.88%.
For `O=C(Cc1c(F)cccc1Cl)Nc1ccncc1`, the inhibition in test [1] is 3.12%; in test [2], 45% (active); in test [3] it was 43.5% (active); in test [4], -7.58%.
On to `CCn1c2ccccc2c2cc(/C=N/n3cnnc3)ccc21`, for which the inhibition in test [1] was -4.6%; in test [2], 30.4%; in test [3], 19.8%; in test [4], 10.1%.
Taken in the same sequence, the figures for `c1ccc(C2=Nn3c(nnc3-c3n[nH]c4c3CCC4)SC2)cc1` were 47.6% (active), 50.8% (active), 40.7% and -147%.
For the molecule `COc1ccc(C2=CC(=O)OC3(CCCCC3)O2)cc1`, the inhibition in test [1] was 15.4%; in test [2], 63.9% (active); in test [3], 45.4% (active); in test [4], 6.01%.
With `Cc1cccc(CSC(Nc2ccc(F)cc2)=C(C#N)C#N)c1`, the inhibition was -5.34% in test [1], 35% in test [2], 29.4% in test [3] and 17.7% in test [4].
In the case of `O=C(Nc1ccc([N+](=O)[O-])cc1)c1cccc([N+](=O)[O-])c1`, the inhibition in test [1] was 8.52%; in test [2], 65.6% (active); in test [3], 64.5% (active); in test [4], -15.3%.
The like results for `CCCOc1ccc2oc(=O)c3c(c2c1)CCCN3C(=O)CN1CCN(c2ncccn2)CC1` were, in that order, 6.16%, 53.4% (active), 55.7% (active) and -7.99%.
Take `S=C(NCc1ccc(Cl)cc1)Nc1ccncc1`: the inhibition in test [1] is 24.2%; in test [2], 80.9% (active); in test [3], 72.8% (active); in test [4], 35.1% (active).
